Measurements reported in PubChem BioAssay (EPA / NIEHS).
Calls of active or inactive are those of the source. The calls were made as follows: active = hit-call score of the fitted dose curve at least 0.9, where 1 is the maximum; inactive = score below 0.9.

The molecules below were run on Cytochrome P450 4A22 (Homo sapiens) (UniProt Q5TCH4) (assay: LTEA_HepaRG_CYP4A22: Life Technologies and Expression Analysis (LTEA) Assay for Cytochrome P450 4A22 (CYP4A22) using HepaRG (AID 2283495)). Conditions: mRNA level, 48 h; actives raise or lower the signal.
Procedure: LTEA_HepaRG is a cell based, multiplexed-readout assay that uses HepaRG, a human liver cell line, with measurements taken at 48 hours after chemical dosing on a 96-well plate.LTEA_HepaRG_CYP4A22 is one of 102 assay component(s) measured in the LTEA HepaRG cell culture assay. It is a marker of NR mediated metabolism.Data from the assay component LTEA_HepaRG_CYP4A22 was analyzed into 1 endpoint. This assay endpoint, LTEA_HepaRG_CYP4A22, was analyzed with bidirectional fitting relative to DMSO as the negative control and baseline of activity. Using a type of inducible reporter, measures of mRNA induction for gain or loss-of-signal activity can be used to understand regulation of transcription factor activity. To generalize the intended target to other relatable targets, this assay endpoint is annotated to the cyp intended target family, where the subfamily is xenobiotic metabolism.
A total of 1060 chemcials from the ToxCast library were tested in eight-point concentration-response experiments. Cell culture and cytotoxicity assays were conducted at Thermo Fisher Scientific's Custom Services facility (Madison, WI). A single lot of human HepaRG cells (Thermo Fisher Scientific, Frederick, MD) was used for the cell culture experiments. 96-well format collagen type I coated plates of human HepaRG cells were prepared using established methods. Briefly, cryopreserved HepaRG cells were thawed, plated at a density of approximately 100,000 cells/well in HepaRG Thaw, Plate, and General Purpose media (HPRG770, Thermo Fisher Scientific), and incubated for 48 hours. 0.5% DMSO was selected as vehicle control to balance the requisite need of DMSO in HepaRG cultures to maintain differentiation (for example, baseline metabolism, proportions of hepatocytes vs. cholangiocytes), while enabling further hepatic receptor pathway activation (for example, PXR and CAR) in response to chemical exposure. 48 hours after plating, the culture medium was replaced with HepaRG Serum-Free Incudtion Media. Cells were exposed to each test chemical in duplicate and maintained in CO2 incubators for another 48 hours. Chemical plates were thawed to room temperature and 200x concentrations of treatment groups were prepared. 8-point conentration-reponse curves were made with the highest exposure at 100 uM, followed by half-log dilutions, all in 0.5% DMSO. Each test plate contained variouse controls, induction positive controls (1mM phenobarbital), cytotoxicity positive controls ([…] aflatoxin B1), vehicle controls (0.5% DMSO), and total lysis controls (0.5% DMSO). Cell morphology images were taken using an Essen IncuCyte FLR automated microscope, with six 96-well plates imaged in about 24 minutes. Images were captured and exported and JPEG files. Spent culture media was transfered to black-well plates for the LDH assay, and remaining media was sorted at -80 C for later use. Cells were treated with RLT buffer and frozen until shipped for gene expression analysis. Total RNA was isolated from the cell suspension in 75 uL of Buffer RLT (Qiagen, Germantown, MD 20874) by Quintiles/Expression Analysis (Durham, NC) using a custom isolation procedure. Total RNA from each plate well was transferred to a preamplification plate. Fluidigm's 96.96 Dynamic ArrayTM (Fluidigm, Amsterdam, the Netherlands) technology was used for gene expression analyses by quantitative reverse transcription polymerase chain reaction (qRT-PCR, performed by Quintiles/Expression Analysis, Durham, NC)89. Standard TaqManTM Assays (Applied Biosystems/ThermoFisher Scientific, Foster City, CA) were used to assess the expression of 93 genes selected based on their selectivity and sensitivity to important hepatic receptors known to be modulated by environmental chemicals; importance in human hepatocyte functionality; and hepatotoxicity. […]

Row | Compound | outcome | AC50
1 | CN(C)C(=O)Cl | inactive | –
2 | Nc1ccc(Cl)cc1 | inactive | –
3 | CCC1(c2ccccc2)C(=O)N=C(O)NC1=O (centres undefined) | inactive | –
4 | CCCN(CCC)c1c([N+](=O)[O-])cc(C(C)C)cc1[N+](=O)[O-] | inactive | –
5 | OCC1CO1 (centres undefined) | inactive | –
6 | CCOc1ccc(C(C)(C)COCc2cccc(Oc3ccccc3)c2)cc1 | inactive | –
7 | [N-]=[N+]=[N-] | – | 50 µM (active)
8 | CCOP(=S)(Oc1ccc([N+](=O)[O-])cc1)c1ccccc1 (centres undefined) | inactive | –
9 | CCCCN(CCCC)N=O | inactive | –
10 | ClC(Cl)c1ccccc1 | inactive | –
11 | CC(C)(C)OOC(C)(C)C | inactive | –
12 | Cc1ccc([N+](=O)[O-])cc1C | inactive | –
13 | COCCOCCO | inactive | –
14 | CSC(C)(C)C=NO | inactive | –
15 | Nc1cc2c3c(c1)C(c1ccccc1)=N[C@@H](NC(=O)c1cccnc1)C(=O)N3CC2 | – | 10.9 µM (active)
16 | c1nc[nH]n1 | inactive | –
17 | ClC1=C(Cl)C2(Cl)C3C(Cl)C(Cl)CC3C1(Cl)C2(Cl)Cl (centres undefined) | – | 26.2 µM (active)
18 | ClC(Cl)(Cl)c1ccccc1 | inactive | –
19 | O=[N+]([O-])c1ccc(Cl)c(Cl)c1 | inactive | –
20 | c1ccc2c(c1)Nc1ccccc1S2 | inactive | –

Row | Compound | outcome | AC50
21 | CCN(CC)c1ccccc1 | inactive | –
22 | O=C(O)C(Cl)Cl | inactive | –
23 | O=P(Oc1ccccc1)(Oc1ccccc1)Oc1ccccc1 | inactive | –
24 | CCC(C)(C)c1ccc(O)cc1 | inactive | –
25 | c1ccc(OP(Oc2ccccc2)Oc2ccccc2)cc1 | inactive | –
26 | O=C(O)C1C(C(=O)O)C2(Cl)C(Cl)=C(Cl)C1(Cl)C2(Cl)Cl (centres undefined) | inactive | –
27 | CC(Cl)(Cl)C(=O)O | inactive | –
28 | CC(Cc1ccc(OCC(=O)O)cc1)NCC(O)c1csc(C(F)(F)F)n1 (centres undefined) | inactive | –
29 | O=P1(N(CCCl)CCCl)NCCCO1 (centres undefined) | inactive | –
30 | CCCCc1ccccc1 | inactive | –
31 | Nc1ccc2ccccc2c1 | inactive | –
32 | Cc1ccc(N)cc1N | inactive | –
33 | CCOS(=O)(=O)OCC | inactive | –
34 | CCCCCCCc1ccc(O)cc1 | inactive | –
35 | c1cc2c3c(cccc3c1)CC2 | inactive | –
36 | CCCCN(CCCC)SN(C)C(=O)Oc1cccc2c1OC(C)(C)C2 | inactive | –
37 | CCNc1nc(Cl)nc(NC(C)(C)C)n1 | – | 11 µM (active)
38 | CCOP(=S)(OCC)SCSCC | inactive | –
39 | CCOC(=O)c1ccccc1C(=O)OCC | inactive | –
